Screens as filed in PubChem BioAssay.
Sampled rows, rich in hits. Any-hit rate of the full collection: about 1.3%.
TRPML1 blocker – inhibitors of human TRPML1 channel | Q9GZU1 | TRPML1-inducible cells, Ca2+ dye fluorescence, FDSS; active compounds read low; inhibition of EC80 agonist-evoked calcium signal | activity change, negative = inhibition, % (test concentration not listed) | hit rate 0.02% among 390,000 | AID 624415; in the data active means activity change below about -50%; inconclusive means between about -30% and that limit;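 further: stimulus is agonist 54-4 at its EC80 concentration; on the % scale 0 is the no-effect control and ±100 the full control effect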
Target sequence (Q9GZU1 whole entry, looked up): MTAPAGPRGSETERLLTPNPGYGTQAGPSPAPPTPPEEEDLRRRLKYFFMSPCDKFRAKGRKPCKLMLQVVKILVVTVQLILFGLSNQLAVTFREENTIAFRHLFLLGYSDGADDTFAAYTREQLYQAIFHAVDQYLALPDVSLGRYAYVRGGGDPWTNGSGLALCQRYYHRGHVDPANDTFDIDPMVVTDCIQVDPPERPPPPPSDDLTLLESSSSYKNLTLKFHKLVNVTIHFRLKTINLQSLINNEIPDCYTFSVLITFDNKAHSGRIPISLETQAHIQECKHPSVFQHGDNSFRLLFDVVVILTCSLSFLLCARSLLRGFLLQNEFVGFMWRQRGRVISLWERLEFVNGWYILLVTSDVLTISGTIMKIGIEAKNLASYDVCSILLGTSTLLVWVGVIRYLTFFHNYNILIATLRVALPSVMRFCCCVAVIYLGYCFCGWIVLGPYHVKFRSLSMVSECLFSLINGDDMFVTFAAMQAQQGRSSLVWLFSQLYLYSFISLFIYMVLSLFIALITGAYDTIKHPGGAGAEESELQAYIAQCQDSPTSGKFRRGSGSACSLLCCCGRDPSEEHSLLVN
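TRPML1-DL cells, Tet-induced overnight (~16 h, 37 °C) at 1,500 cells/well, were loaded with Ca8 no-wash dye plus quencher for 45-90 min at room temperature. Compounds were pinned during FDSS kinetic reading; agonist 54-4 at EC80 (4 uM final) then added.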
GRP78 ERSR act – inducers of ER stress response in human glioma cells | hit rate 0.02% among 420,000 | U87-MG GRP78 promoter luciferase reporter, 16 h | Potency, µM, inactives show at the top dose activation, hits mostly activators; further: potency means the concentration at half of the fitted maximal effect; series mostly up to about 76 µM; % of control where 0% means no effect; nearly all actives have a fitted effect of over 35% in size
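Stably transfected U87-MG human glioma cells carrying a GRP78-based luminescent sensor were seeded at 1000 cells/well, pin-dosed with compounds and incubated 16 h. Luciferase reagent was then added, and end-point luminescence was read after 10 min at room temperature.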
TRPML1 agonist – activates the human TRPML1 channel. TRPML1-expressing cells, Ca2+ dye fluorescence, FDSS. activation, % (test concentration not listed). hit rate 0.12% among 410,000. Q9GZU1; in the data active means activation above about 50%; inconclusive means mostly about 30% to 49%; further: 0% is about no effect
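Kinetic FDSS Ca2+ read in Tet-induced TRPML1-DL cells (ABD Ca8 dye plus quencher, 45-90 min RT loading): baseline, then compound, then 110 s agonist window; EC80 agonist 54-4 at 4uM final added afterwards for a 110 s antagonist window.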
Vif-A3G inh – blocks the Vif interaction with human APOBEC3G; AID 602310; HeLa A3G-eYFP + Vif (tagged APOBEC3G with the HIV-1 protein that degrades it), YFP fluorescence, overnight; Potency, µM (doses to about 46.1 µM), for the others: at the top dose activity, negative = active, actives largely listed as inhibitors; hit rate 0.076% among 410,000; further: potency means the concentration at half of the fitted maximal effect; on the % scale 0 is the no-effect control and ±100 the full control effect; nearly all actives have a fitted effect of over 60% in size
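Read-out is eYFP fluorescence (Ex 488/Em 500-530) from Vif-expressing HeLa A3G-eYFP cells; more signal means A3G escaped Vif-mediated degradation. Cells plated overnight, compound pinned in, incubated overnight at 37 deg C.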
12-LOX inh – blocks human arachidonate 12S-lipoxygenase. P18054. purified 12hLO, xylenol orange hydroperoxide absorbance. Potency, µM (titrated, usually from 108 µM), without a hit: top-dose activity change, negative = inhibition, hits mostly inhibitors. hit rate 1.1% among 580,000; further: potency means the concentration at half of the fitted maximal effect; on the % scale 0 is the no-effect control and ±100 the full control effect
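Hydroperoxide product was detected by ferrous iron/xylenol orange as the 573 to 405 nm absorbance ratio. Arachidonic acid at 40 uM (final) was turned over for 30 min at room temperature by 150 nM human 12hLO, pH 7.0 Hepes buffer, after 15 min compound preincubation.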
Vif-APOBEC3F blk – blocks the Vif interaction with APOBEC3F. AID 602313. Potency, µM (titrated, usually from 46.1 µM), for the others: at the highest dose activity, negative = active. hit rate 0.2% among 390,000. HeLa A3F-eYFP + Vif (tagged APOBEC3F with the HIV-1 protein that degrades it), YFP fluorescence increase; further: potency means the concentration at half of the fitted maximal effect; % of control where 0% means no effect; nearly all actives have a fitted effect of over 65% in size
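Fluorescence increase (Ex 488/Em 500-530) after overnight compound treatment at 37 deg C flags inhibition of Vif-driven A3F-eYFP loss in stable HeLa A3F-eYFP/Vif cells seeded overnight beforehand.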
Active calls of the source: *; ? = inconclusive; . = no result shown; ! = not active in a repeat; [ ] = remark or other dose. Unless noted, the call rests on the fitted dose curve; in most records, active means well fitted curve in the direction sought with a large enough effect; inconclusive means small, poorly fitted or top-dose-only effect, or another doubt; inactive means no such curve, though single readings can be large; an effect the other way counts as inactive or inconclusive.

SMILES	TRPML1 blocker	GRP78 ERSR act	TRPML1 agonist	Vif-A3G inh	12-LOX inh	Vif-APOBEC3F blk
Cc1cc(NC(=O)CN2CCN(C(=O)c3cc(F)cc(F)c3)CC2)no1	.	.	.	.	-27%	.
CCc1cc(CC)n(-c2nc3c(c(=O)n(Cc4ccccc4F)c(=O)n3C)n2CC)n1	.	.	.	.	-2%	.
CCN(Cc1ccccc1)C(=O)c1cc2ccc(OC)cc2[nH]1	.	.	.	.	-2%	.
C=CCNCc1ccc(Cl)cc1	.	.	.	.	-16%	.
N[n+]1cccc2ccccc21	.	.	.	.	18µM*	.
COc1ccc(C=CC(=O)c2cc(O)ccc2O)cc1	-4	?	-1	?	?	-14%
CCNC(=O)NC(=O)CSc1cc(C)c2cc(C)cc(C)c2n1	.	.	.	.	1%	.
Cc1cc(C(=O)NC(=S)Nc2ccccc2N2CCOCC2)ccc1[N+](=O)[O-]	20	-2%	1	-5%	28µM*	-9%
Cc1cccc(-c2noc(-c3ccc(I)cc3)n2)c1	.	.	.	.	-15%	.
CC(C)Oc1ccc(OCCn2c(=S)[nH]c3c(N)ncnc32)cc1	6	-1%	0	1%	45µM*	-3%
Cc1ccc(C(=O)NCC(c2ccco2)N2CCc3ccccc3C2)cc1 (stereo not drawn)	18	-6%	0	0%	8.9µM*	0%
Cc1ccc2c(c1)N(C(=O)CSc1nncn1C)C(C)(C)c1ssc(=S)c1-2	-11	-6%	0	?	35µM*	-11%
CN(C)c1ccc(-c2nccc(NCc3ccccc3)n2)cc1	.	-6%	.	.	?	.
Cc1cccc(OCCNC(=O)Cn2nc(C)c3ccccc3c2=O)c1	.	.	.	.	42%	.
O=C1/C(=C\c2ccc(O)c(O)c2)SC(=S)N1Cc1ccccc1	-7	-5%	27	22µM*	?	?
COc1ccc(OCCN(C)C(=O)c2cc(Br)c[nH]2)cc1	.	.	.	.	16%	.
Fc1ccc(NC(=S)Nc2cc(-c3ccccc3)[nH]n2)cc1Cl	4	-5%	0	-7%	28µM*	?
COc1ccccc1-c1nccc(NCc2ccccc2)n1	.	-3%	.	.	22µM*	.
O=C(NCCc1ccc(Cl)cc1)c1ccccn1	.	.	.	.	32µM*	.
Cc1ccc(C(=O)NNC(=S)NC(=O)c2ccc(Cl)cc2)cc1	-17	?	61*	3%	?	-3%
CCN(C(=S)Nc1ccc(Oc2ccccc2)cc1)c1ccccc1	2	-4%	1	-1%	50µM*	1%
Cc1cc(C)cc(Oc2coc3c(CN(C)C)c(O)ccc3c2=O)c1	-11	-3%	-1	0%	6.3µM*	9%
CCOC(=O)N1CCC(NC(=O)C2CCN(Cc3nc(-c4ccccc4)no3)CC2)CC1	.	.	.	.	-3%	.
c1ccc(-c2csc(Nc3ccc4c(c3)OCO4)n2)cc1	.	-5%	-1	-7%	3.5µM*!	.
Cc1cc(F)ccc1NC(=O)c1cc(-c2ccc[nH]2)n[nH]1	.	.	.	.	18µM*	.
SMILES	TRPML1 blocker	GRP78 ERSR act	TRPML1 agonist	Vif-A3G inh	12-LOX inh	Vif-APOBEC3F blk
Cc1cc(CN2CCN(Cc3nc(C(C)C)no3)CC2)no1	.	.	.	.	-3%	.
C=C(c1cccc2ccccc12)P(=O)(O)O	0	-6%	0	-2%	13µM*	2%
Cc1cccc(N/N=C/c2ccccc2O)c1	5	3%	0	0%	40µM*	4%
Cc1ccccc1CNC(=O)c1cnc2ccccc2n1	.	.	.	.	4.5µM*	.
COc1cc(C(C)=O)ccc1OCC(O)Cn1nc(C)c(Br)c1C (stereo not drawn)	-11	-1%	1	-2%	4.5µM*	-2%
O=C(COC(=O)c1cccc(NC(=O)c2ccco2)c1)c1ccccc1	.	.	.	.	1%	.
CCOC(=O)C1CCN(C(=O)c2cc3cc(OC)ccc3[nH]2)CC1	.	.	.	.	-19%	.
CCN(CC)c1ccc(C(=O)NCc2ccco2)cc1	.	.	.	.	-29%	.
COC(=O)c1ccc(CN(c2ccccc2Cl)S(C)(=O)=O)cc1	3	-3%	4	1%	-20%	-1%
C[S+](=O)([O-])Nc1cccc(Nc2ncc(-c3cccc(F)c3)c3c2OCC3)c1	.	.	.	.	-23%[176 µM]	.
CC1CCCC2(C1)NC(=S)N(c1ccccc1)N2 (stereo not drawn)	1	3%	0	-10%	?	9%
Oc1ccc(NCc2ccccc2OCc2ccccc2)cc1	25	?	2	?	11µM*!	3%
CCOC(=O)c1c(NC(=O)C2=C(C)NC(=S)NC2c2ccc(F)cc2)sc(C)c1C (stereo not drawn)	47	-2%	2	0%	28µM*	2%
Cc1ccc(-c2nc(CC(=O)NCc3ccccc3F)cs2)o1	.	.	.	.	11µM*	.
COc1cc(C2C(C(=O)c3cc4ccccc4o3)=C(O)C(=O)N2c2cc(C)on2)cc(OC)c1OC (stereo not drawn)	3	-6%	0	2%	10µM*	4%
Cc1ccc(C(C2=C(O)CC(C)(C)CC2=O)C2C(=O)CC(C)(C)CC2=O)s1 (stereo not drawn)	-11	-14%	0	-11%	?	-7%
Cc1ccc(-c2cc(-c3ccccc3Cl)c(C#N)c(N)n2)o1	-4	-4%	0	1%	7.1µM*	-13%
COc1ccc(CNC(=S)NC(C)CCc2ccccc2)cc1 (stereo not drawn)	-6	1%	1	2%	40µM*	2%
Cc1cc(C)c2c(n1)sc1c(-c3ccccc3)c(C#N)c(N)nc12	86	-5%	0	0%	?	1%
O=C(Cn1sc2ccccc2c1=O)Nc1ccccc1	6	-2%	5	-2%	0.89µM*	1%
COc1ccc(-c2nc3cc(NC(=S)NC(=O)Cc4ccccc4)ccc3o2)cc1	6	-1%	0	0%	28µM*	6%
CCNC(=O)NCCC12CC3CC(CC(C3)C1)C2	.	.	.	.	5%	.
O=C(Nc1ccc(F)cc1)C1Sc2nnc(-c3ccccc3)n2NC12CCCCC2 (stereo not drawn)	.	.	.	.	0%	.
CCc1ccc(C(=O)NNc2ccc(C)c(Cl)c2)cc1	-9	5%	0	-10%	16µM*	-12%
O=c1c(-c2cccs2)nc2ccccc2n1C(c1ccccn1)c1nc2ccccc2[nH]1 (stereo not drawn)	.	.	.	.	40µM*	.
